In assay [1] the target is Lysosomal acid glucosylceramidase (Homo sapiens) (UniProt P04062). The assay can be described thus: Glucocerebrosidase-p2 (AID 348; in the data active = potency below about 10 µM; also: potency is read from the fitted curve at half-maximal effect). Conditions: purified GBA, blue fluorogenic substrate, 40 min. The gist of the method:
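Normal human glucocerebrosidase (0.2 nM) with blue fluorogenic substrate (80 uM final) in citrate/phosphate pH 5.9 with 10mM sodium taurocholate, 0.01% tween-20; 40 min RT, NaOH/glycine stop; fluorescence Ex 365/Em 440; AC50 from a titration from 0.6 nM upwards.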

A short description of assay [2]: AP1 Signaling Pathway (AID 357).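 Also: ME-180 reporter cells stimulated with EGF at its EC50 level; % is scaled to controls: 0 for no effect and ±100 for the full control effect.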 As to conditions: ME-180 AP-1-bla reporter, EGF-induced, beta-lactamase ratio, 5 h; at 7.69 µM (top of the series) unless noted. An outline of the steps:
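Beta-lactamase reporter under AP-1 response element, ME-180 background. Stimulus: EC50 EGF. Compound exposure 5 h, 37 °C. Detection: CCF4, 2.5 h RT, 460/530 nm. Values: AC50 from titration.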

A short description of assay [3]: NFAT Signaling Pathway (AID 444).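 Also: carbachol stimulus at about its EC50 of 1 µM final; % is scaled to controls: 0 for no effect and ±100 for the full control effect.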 As to conditions: Jurkat NFAT-bla M1, carbachol, beta-lactamase ratio, 5 h; at 7.69 µM (top of the series) unless noted. An outline of the steps: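 Jurkat cells carrying an NFAT-driven β-lactamase reporter and co-transfected muscarinic M1 receptor were treated with compound plus carbachol (1 uM final, an EC50 level) for 5 h at 37 °C. CCF4 loading followed for 1 h at RT; 460/530 nm ratio gave %activity.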

Assay [4] in a line: Stat Signaling Pathway (AID 446).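 Also: ME-180 cervical cancer cells given 40 pM IL-6 alongside compound; SIE-controlled beta-lactamase reporter measured as 460/530 nm FRET emission ratio; % is scaled to controls: 0 for no effect and ±100 for the full control effect.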 As to conditions: ME-180 (cervical carcinoma) SIE beta-lactamase reporter, IL-6 stimulated, 5 h; at 7.69 µM (top of the series) unless noted. An outline of the steps: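 Emission at 460 and 530 nm (excitation 405 nm) reports SIE-controlled beta-lactamase in ME-180 cells. Cells received compound with 40 pM IL-6 for 5 hrs at 37 C; data scaled between 300 pM IL-6 and 125 nM JAK-inhibitor controls.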

The target in assay [5] is Glucocorticoid receptor (Homo sapiens) (UniProt P04150). The assay can be described thus: GR-GFP Redistribution (AID 450;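 active = compounds whose dose series gives a full or clear partial fitted curve of increased nuclear translocation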; also: potency is read from the fitted curve at half-maximal effect). Conditions: U2OS GR-GFP nuclear translocation, laser cytometry, 2 h.
Assay [6] has the same target. Kind of assay: GR-EFC Redistribution (AID 451; calls by dose curve; also: potency is read from the fitted curve at half-maximal effect). Conditions: CHO-K1 GR-EFC translocation, beta-gal luminescence, 2 h. The gist of the method: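 CHO-K1 cells stably expressing nuclear-localized β-gal enzyme acceptor and GR fused C-terminally to the enzyme donor fragment; ligand-driven nuclear translocation restores β-gal by complementation. Compounds titrated up to 46 uM final, 2 h at 37 °C; luminescence read.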

Assay [7] has as its target Mitogen-activated protein kinase 10 (Mus musculus) (UniProt Q61831). The assay can be described thus: JNK3 AlphaScreen Assay (AID 530).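 Also: kinase came from lysate of stimulated human HepG2 cells; signal reports phosphorylation of biotinylated GST-cJun 1-79 at Ser73 with 10 µM ATP; % is scaled to controls: 0 for no effect and ±100 for the full control effect.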 Conditions: JNK3 lysate, c-Jun phosphorylation; series mostly up to 57.1 µM. The gist of the method:
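Phosphorylation of biotinylated GST-cJun(1-79) at Ser73 is measured by AlphaScreen proximity luminescence. Enzyme is JNK3 in HepG2 lysates activated with interleukin-1beta and tumor necrosis factor alpha; ATP is 10 uM final.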

The target in assay [8] is 3',5'-cyclic-AMP phosphodiesterase 4B (Homo sapiens) (UniProt Q07343). The assay can be described thus: qHTS Assay for Inhibitors of PDE-IV (AID 607; active = well fitted activation curve with a large enough effect in the main read-out, with a control signal flat, not every such curve was filed as active; also: % of control where 0% means no effect). As to conditions: HEK293 ACTOne CNG channel cells, membrane potential fluorescence; series mostly up to 22.9 µM. The gist of the method: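 The readout is membrane depolarisation from a cAMP-sensing CNG channel, detected with a potential dye at ex 535/em 590. Cells were HEK293-derived (endogenous PDE-IV) at 1000 cells/well, titrated up to 22.9 uM final.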
(Quantitative high-throughput screening tests each substance at several concentrations.)

For assay [9], the target named is Cytochrome P450 3A4 (Homo sapiens) (UniProt P08684). Kind of assay: qHTS Assay for Activators of Cytochrome P450 3A4 (AID 885; active = well fitted curve in the direction sought with a large enough effect; an effect the other way counts as inactive or inconclusive; also: nearly all actives have a fitted effect of over 65% in size). As to conditions: recombinant CYP3A4, Luciferin-PPXE luminescence, 60 min; series mostly up to 57.1 µM. An outline of the steps: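 Activators are scored by enhanced luminescence from CYP3A4 conversion of luciferin-PPXE (25uM, equal to KM) to luciferin, after 60 min at RT with an NADPH-regenerating system.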

Assay [10] can be described thus: Confirmation and Secondary Assay for Modulators of Hemoglobin Beta Chain Splicing at IVS2 654 locus (AID 910; active = well fitted curve in the direction sought with a large enough effect; an effect the other way counts as inactive or inconclusive;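 also: per-well total GFP intensity by laser scanning cytometry after 2-day treatment; % of control where 0% means no effect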). Conditions: HeLa EGFP-654 splicing reporter, GFP fluorescence, 48 h; series mostly up to 38.3 µM. An outline of the steps:
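HeLa cells stably carrying EGFP interrupted by mutant beta-globin IVS2-654 intron (CMV-driven) were treated with compound for 2 days at 37C; corrected splicing was scored as total peak GFP intensity per well (488 nm excitation, 500-520 nm emission).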

Assay [11] can be described thus: Confirmation and Secondary Assay for Modulators of Hemoglobin Beta Chain Splicing at IVS2 705 locus (AID 930; active = well fitted curve in the direction sought with a large enough effect; an effect the other way counts as inactive or inconclusive;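 also: HeLa cells stably expressing the EGFP-705 splicing reporter; GFP fluorescence per well restored by corrected splicing of the IVS2-705 intron in EGFP; % of control where 0% means no effect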). Conditions: HeLa EGFP-705 splicing reporter, GFP fluorescence, 48 h; series mostly up to 38.3 µM. An outline of the steps:
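HeLa EGFP-705 reporter; 500 cells/well, o/n 37C 5% CO2; cpd 2 d; 488 ex/500-520 em laser scan; total peak GFP intensity/well. Ref: 500 nM […] antisense PNA.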

A short description of assay [12]: qHTS Assay for Lipid Storage Modulators (AID 1519; calls by dose curve). As to conditions: Drosophila S3 cells, BODIPY lipid droplet/cell ratio, laser cytometry, cells loaded with oleic acid; for activity change, negative = inhibition: at 57.5 µM (top of the series). The gist of the method:
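Cells seeded at 5,000 per well were treated with compounds over a concentration series and loaded with oleic acid (400 uM, as added). Lipid droplet fluorescence (488 nm excitation, 500-530 nm channel) was read by laser-scanning cytometry and normalized to 20 uM Triacsin C.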

Assay [13] has as its target Ubiquitin carboxyl-terminal hydrolase 1 (Homo sapiens) (UniProt O94782). The assay can be described thus: Inhibitors of USP1/UAF1: Pilot qHTS (AID 504865; active = well fitted curve in the direction sought with a large enough effect; an effect the other way counts as inactive or inconclusive;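 also: rhodamine fluorescence freed from ubiquitin-rhodamine substrate followed over time; top concentration of the series differs between compounds; % is scaled to controls: 0 for no effect and ±100 for the full control effect; nearly all actives have a fitted effect of over 35% in size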). As to conditions: purified USP1/UAF1, Ub-rhodamine cleavage fluorescence; series mostly up to 54.9 µM. The gist of the method:
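Kinetic fluorescence assay: 1nM USP1/UAF1, 15 min compound preincubation, then 150nM Ub-Rho; 480/540 nm.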

Assay [14] in a line: Primary qHTS for small molecule stabilizers of the endoplasmic reticulum resident proteome: Secreted ER Calcium Modulated Protein (SERCaMP) assay (AID 1508630; active = well fitted curve in the direction sought with a large enough effect; an effect the other way counts as inactive or inconclusive; also: % is scaled to controls: 0 for no effect and ±100 for the full control effect). Conditions: SH-SY5Y GLuc-SERCaMP (Gaussia luciferase released on ER calcium loss) secretion, thapsigargin, luminescence; series mostly up to 38.4 µM. An outline of the steps: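 The SH-SY5Y reporter protocol was run at 3 concentrations up to 38.3 uM (primary) or 11 concentrations (follow-up): 16 h compound, 100 nM thapsigargin for 4 h, then extracellular luciferase luminescence.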

In assay [15] the target is Cytochrome P450 1A2 (Homo sapiens) (UniProt P05177). The assay can be described thus: p450-cyp1a2 (AID 410; calls by dose curve;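 also: -100% = full effect of reference inhibitor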). Conditions: recombinant CYP1A2, luciferin-ME demethylation, luminescence; series mostly up to 57 µM. The gist of the method:
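O-Demethylation of luciferin 6' methyl ether by human CYP1A2 is monitored as luciferase luminescence. Substrate sits at Km (100uM); enzyme is 20nM. Values are scaled to 57 uM furafylline as maximal inhibition.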

In assay [16] the target is Cytochrome P450 2D6 (Homo sapiens) (UniProt P10635). Kind of assay: qHTS Assay for Inhibitors and Substrates of Cytochrome P450 2D6 (AID 891; active = well fitted curve in the direction sought with a large enough effect; an effect the other way counts as inactive or inconclusive; also: potency is read from the fitted curve at half-maximal effect; nearly all actives have a fitted effect of over 60% in size). As to conditions: recombinant CYP2D6, luciferin-ME EGE luminescence; series mostly up to 57.1 µM. An outline of the steps: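 Luminescent read-out of luciferin formed by 5 nM human CYP2D6 demethylating 30 uM Luciferin-ME EGE (Km level) over 60 min at room temperature after NADPH regeneration addition. Data normalized to full inhibition by 1.43 uM quinidine.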

Assay [17] has as its target Cytochrome P450 2C9 (Homo sapiens) (UniProt P11712). Kind of assay: qHTS Assay for Inhibitors and Substrates of Cytochrome P450 2C9 (AID 883; active = well fitted curve in the direction sought with a large enough effect; an effect the other way counts as inactive or inconclusive; also: potency is read from the fitted curve at half-maximal effect; nearly all actives have a fitted effect of over 60% in size). As to conditions: recombinant CYP2C9, luciferin-H luminescence, 60 min; series mostly up to 57.1 µM. An outline of the steps:
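A luminogenic readout tracked human CYP2C9 (10nM) converting deoxyluciferin (100uM, at KM) in 25mM KPO4 during 60 min at 37C with regenerated NADPH. Values normalized to 57uM sulphaphenazole as complete inhibition.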

Assay [18] deals with Cytochrome P450 2C19 (Homo sapiens) (UniProt P33261). The assay can be described thus: qHTS Assay for Inhibitors and Substrates of Cytochrome P450 2C19 (AID 899; active = well fitted curve in the direction sought with a large enough effect; an effect the other way counts as inactive or inconclusive; also: potency is read from the fitted curve at half-maximal effect; nearly all actives have a fitted effect of over 60% in size). Conditions: recombinant CYP2C19, luciferin-H EGE luminescence; series mostly up to 57.1 µM. An outline of the steps: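 NADPH-dependent conversion of Luciferin-H EGE (10uM, at KM) by 5nM enzyme in 50mM KPO4, 60 min at 37C following 10 min compound preincubation. Stopped with luciferin detection buffer; luminescence read after 20 min.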

Setting [19] is: measured here: cell count channel max response.
Setting [20] is: measured here: lipid channel max response.

Molecules are shown by their SMILES. Results filed as inconclusive are left out. Active and inactive are the calls of the source. Unless noted, calls follow the shape of the dose curve; as a rule, active = well fitted curve in either direction with a large enough effect (not every such curve was filed as active); inconclusive = small, poorly fitted or top-dose-only effect, or another doubt; inactive = flat fitted curve, though single readings scatter.

3',5'-cyclic-AMP phosphodiesterase 4B (Homo sapiens), sequence (Q07343 whole entry, looked up): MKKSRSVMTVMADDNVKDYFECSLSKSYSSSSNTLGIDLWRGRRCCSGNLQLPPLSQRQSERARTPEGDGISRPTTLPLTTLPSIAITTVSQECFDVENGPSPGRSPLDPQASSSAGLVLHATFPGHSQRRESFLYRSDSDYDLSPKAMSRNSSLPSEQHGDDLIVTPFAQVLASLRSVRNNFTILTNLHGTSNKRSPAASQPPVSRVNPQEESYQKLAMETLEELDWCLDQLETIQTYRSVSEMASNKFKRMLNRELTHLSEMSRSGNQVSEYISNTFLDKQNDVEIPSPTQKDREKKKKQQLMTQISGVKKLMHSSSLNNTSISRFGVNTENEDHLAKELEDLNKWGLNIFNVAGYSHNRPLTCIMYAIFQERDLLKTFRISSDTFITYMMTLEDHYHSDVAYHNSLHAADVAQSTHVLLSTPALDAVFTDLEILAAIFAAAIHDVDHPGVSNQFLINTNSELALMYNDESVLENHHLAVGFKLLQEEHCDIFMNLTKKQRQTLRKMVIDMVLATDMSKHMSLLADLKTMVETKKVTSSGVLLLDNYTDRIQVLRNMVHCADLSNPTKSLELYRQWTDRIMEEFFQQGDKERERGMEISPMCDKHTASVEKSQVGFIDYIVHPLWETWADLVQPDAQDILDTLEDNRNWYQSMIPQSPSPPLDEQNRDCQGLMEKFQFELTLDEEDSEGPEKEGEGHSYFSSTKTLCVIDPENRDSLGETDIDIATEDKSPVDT
Cytochrome P450 1A2 (Homo sapiens), sequence (P05177 whole entry, looked up): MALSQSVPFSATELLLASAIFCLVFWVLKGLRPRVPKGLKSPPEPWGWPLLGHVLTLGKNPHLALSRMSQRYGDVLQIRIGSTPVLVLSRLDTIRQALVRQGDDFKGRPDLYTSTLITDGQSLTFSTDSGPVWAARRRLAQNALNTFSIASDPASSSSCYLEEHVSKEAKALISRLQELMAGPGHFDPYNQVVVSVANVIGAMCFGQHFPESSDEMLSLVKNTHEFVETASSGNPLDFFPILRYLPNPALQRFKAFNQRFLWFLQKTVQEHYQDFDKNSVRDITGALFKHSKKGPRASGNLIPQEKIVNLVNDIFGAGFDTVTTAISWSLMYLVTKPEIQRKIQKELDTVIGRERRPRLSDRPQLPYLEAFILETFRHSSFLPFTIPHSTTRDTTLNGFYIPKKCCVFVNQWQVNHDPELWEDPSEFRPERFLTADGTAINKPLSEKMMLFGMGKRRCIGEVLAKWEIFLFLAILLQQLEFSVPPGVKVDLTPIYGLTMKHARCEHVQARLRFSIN
Cytochrome P450 2D6 (Homo sapiens), sequence (P10635 whole entry, looked up): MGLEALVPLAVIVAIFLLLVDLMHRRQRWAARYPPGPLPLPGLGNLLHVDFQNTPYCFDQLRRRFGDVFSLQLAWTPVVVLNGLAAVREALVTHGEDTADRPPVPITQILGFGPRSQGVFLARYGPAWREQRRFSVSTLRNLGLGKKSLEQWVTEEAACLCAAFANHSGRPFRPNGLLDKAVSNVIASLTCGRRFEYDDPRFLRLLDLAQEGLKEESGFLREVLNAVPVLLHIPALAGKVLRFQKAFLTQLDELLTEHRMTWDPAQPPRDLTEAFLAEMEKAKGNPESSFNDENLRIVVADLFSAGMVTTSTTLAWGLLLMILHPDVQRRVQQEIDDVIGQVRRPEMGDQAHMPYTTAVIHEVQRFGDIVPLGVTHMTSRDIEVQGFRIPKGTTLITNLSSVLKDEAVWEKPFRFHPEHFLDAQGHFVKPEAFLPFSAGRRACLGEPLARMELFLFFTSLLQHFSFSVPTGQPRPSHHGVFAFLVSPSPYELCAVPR
Glucocorticoid receptor (Homo sapiens), sequence (P04150 whole entry, looked up, the tested form may be a part): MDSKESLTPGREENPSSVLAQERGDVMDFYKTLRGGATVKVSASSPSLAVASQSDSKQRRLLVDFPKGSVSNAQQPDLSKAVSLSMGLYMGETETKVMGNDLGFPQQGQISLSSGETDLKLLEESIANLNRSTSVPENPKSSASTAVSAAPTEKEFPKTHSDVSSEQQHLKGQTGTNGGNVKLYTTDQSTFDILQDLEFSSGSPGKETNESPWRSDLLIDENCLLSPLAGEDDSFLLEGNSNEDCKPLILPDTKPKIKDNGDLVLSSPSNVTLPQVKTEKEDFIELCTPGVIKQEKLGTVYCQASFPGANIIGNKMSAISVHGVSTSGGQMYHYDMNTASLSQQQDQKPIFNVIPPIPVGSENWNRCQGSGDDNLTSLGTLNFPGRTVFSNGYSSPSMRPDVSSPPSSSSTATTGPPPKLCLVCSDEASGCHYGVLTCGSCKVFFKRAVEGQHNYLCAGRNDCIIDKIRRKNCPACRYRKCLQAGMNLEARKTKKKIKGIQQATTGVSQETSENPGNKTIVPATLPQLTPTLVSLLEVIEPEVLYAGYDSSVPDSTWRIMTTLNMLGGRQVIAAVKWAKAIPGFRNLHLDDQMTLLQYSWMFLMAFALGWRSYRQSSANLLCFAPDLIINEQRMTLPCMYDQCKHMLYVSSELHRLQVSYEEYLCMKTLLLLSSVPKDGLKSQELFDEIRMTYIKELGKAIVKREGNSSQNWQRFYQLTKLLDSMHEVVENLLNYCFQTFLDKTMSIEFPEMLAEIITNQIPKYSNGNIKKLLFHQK
Cytochrome P450 3A4 (Homo sapiens), sequence (P08684 whole entry, looked up): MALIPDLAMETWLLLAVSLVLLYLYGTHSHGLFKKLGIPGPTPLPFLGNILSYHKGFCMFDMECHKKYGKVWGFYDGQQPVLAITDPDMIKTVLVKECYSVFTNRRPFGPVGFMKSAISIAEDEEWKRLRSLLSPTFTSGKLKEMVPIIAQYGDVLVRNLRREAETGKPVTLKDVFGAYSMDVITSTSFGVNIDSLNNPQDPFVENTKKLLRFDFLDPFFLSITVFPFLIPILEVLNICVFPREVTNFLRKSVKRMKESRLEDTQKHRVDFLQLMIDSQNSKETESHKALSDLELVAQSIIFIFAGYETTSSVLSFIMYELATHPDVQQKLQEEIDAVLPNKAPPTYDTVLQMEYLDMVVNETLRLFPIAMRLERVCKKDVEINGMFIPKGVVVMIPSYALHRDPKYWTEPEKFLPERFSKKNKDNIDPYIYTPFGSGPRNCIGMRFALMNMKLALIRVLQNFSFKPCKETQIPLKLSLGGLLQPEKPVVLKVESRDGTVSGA
Lysosomal acid glucosylceramidase (Homo sapiens), sequence (P04062 whole entry, looked up): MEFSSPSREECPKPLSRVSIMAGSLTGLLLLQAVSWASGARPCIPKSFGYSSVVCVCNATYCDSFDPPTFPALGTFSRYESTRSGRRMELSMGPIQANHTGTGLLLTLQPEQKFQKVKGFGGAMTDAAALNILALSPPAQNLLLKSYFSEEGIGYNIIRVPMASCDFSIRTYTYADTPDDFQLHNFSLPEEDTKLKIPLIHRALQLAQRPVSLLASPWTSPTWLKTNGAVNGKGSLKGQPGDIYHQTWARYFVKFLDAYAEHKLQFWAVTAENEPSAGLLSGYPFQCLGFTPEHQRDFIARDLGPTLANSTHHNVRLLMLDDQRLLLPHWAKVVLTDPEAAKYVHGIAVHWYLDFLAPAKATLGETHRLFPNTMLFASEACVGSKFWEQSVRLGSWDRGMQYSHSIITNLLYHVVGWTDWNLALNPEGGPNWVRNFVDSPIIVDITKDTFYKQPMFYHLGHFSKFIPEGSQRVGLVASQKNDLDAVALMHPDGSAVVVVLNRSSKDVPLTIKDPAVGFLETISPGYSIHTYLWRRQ
Cytochrome P450 2C9 (Homo sapiens), sequence (P11712 whole entry, looked up): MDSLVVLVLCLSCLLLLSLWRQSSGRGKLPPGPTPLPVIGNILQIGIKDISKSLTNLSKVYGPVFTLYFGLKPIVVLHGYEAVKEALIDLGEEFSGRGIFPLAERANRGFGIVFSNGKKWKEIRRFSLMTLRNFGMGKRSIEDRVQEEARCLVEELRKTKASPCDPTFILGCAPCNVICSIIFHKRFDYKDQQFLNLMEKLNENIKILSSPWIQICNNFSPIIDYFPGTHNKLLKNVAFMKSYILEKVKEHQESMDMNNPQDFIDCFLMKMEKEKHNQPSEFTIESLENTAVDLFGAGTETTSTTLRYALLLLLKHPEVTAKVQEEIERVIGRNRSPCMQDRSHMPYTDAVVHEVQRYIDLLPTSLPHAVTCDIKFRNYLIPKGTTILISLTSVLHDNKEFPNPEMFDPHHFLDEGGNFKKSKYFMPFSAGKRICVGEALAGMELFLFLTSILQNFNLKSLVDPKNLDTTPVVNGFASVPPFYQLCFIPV
Cytochrome P450 2C19 (Homo sapiens), sequence (P33261 whole entry, looked up): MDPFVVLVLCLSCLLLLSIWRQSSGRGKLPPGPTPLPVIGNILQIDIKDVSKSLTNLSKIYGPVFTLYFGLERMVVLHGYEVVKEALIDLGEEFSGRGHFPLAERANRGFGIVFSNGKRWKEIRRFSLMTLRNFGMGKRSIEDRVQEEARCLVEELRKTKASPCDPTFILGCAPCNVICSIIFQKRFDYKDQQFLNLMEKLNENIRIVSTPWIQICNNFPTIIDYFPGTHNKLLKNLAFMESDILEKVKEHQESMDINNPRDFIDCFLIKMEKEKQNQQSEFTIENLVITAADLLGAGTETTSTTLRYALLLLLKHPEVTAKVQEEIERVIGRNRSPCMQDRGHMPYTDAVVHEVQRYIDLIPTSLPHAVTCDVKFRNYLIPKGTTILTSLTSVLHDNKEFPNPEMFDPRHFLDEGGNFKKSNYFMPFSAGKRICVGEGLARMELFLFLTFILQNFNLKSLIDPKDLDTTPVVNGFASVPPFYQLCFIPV

On to `Cc1ccccc1-c1cncnc1NC1CCNCC1`, for which the figures for the Potency in [1], in [5] and in [6] were > 11.4 µM (inactive), > 46 µM (inactive) and > 46 µM (inactive), respectively. Also, the activity change, negative = inhibition in [2] was 11.7% (inactive); in [3], -1.26% (inactive); in assay [12], 3.19% (inactive). Moreover, in [4], the activity, negative = inhibition is 20.9% (inactive). For the same compound, the Potency result in [7], in [8], in assay [9], in assay [10] and in assay [13] was “inactive” each time. For the same compound, the compound was classed as inactive in assay [11] and in assay [14]. In addition, the max response in assay [12] (setting [19]) was determined as 12.9%; in assay [12] (setting [20]) it was 16%.

With `O=C(c1csnn1)N1CCC2(CCCN(Cc3ccccc3)C2)CC1`, the Potency in assay [1] was > 11.4 µM (inactive); in assay [6], > 46 µM (inactive); in assay [16], 1.26 µM (active). The activity change, negative = inhibition is 9.34% (inactive) in assay [2] and 3.37% (inactive) in assay [12]. Further, the Potency result in assay [15], in assay [7] and in assay [8] was “inactive” each time. The activity, negative = inhibition in assay [4] was -5.61% (inactive). In addition, the max response in assay [12] (setting [19]) is 10.8%; in assay [12] (setting [20]), 18%. Further, in assay [14], the outcome was inactive.

For the compound `COC(=O)N1CCC2(CCCN(Cc3ccc(C#N)cc3)C2)CC1`, the results for the Potency in assay [1], in [6] and in assay [16] were > 11.4 µM (inactive), > 46 µM (inactive) and 0.316 µM (active), respectively. Further, the activity change, negative = inhibition is -3.68% (inactive) in assay [2] and -1.17% (inactive) in [12]. In addition, the Potency entry in assay [15], in assay [7], in assay [8] and in assay [9] was “inactive” in each case. Moreover, the activity, negative = inhibition in assay [4] is -2.36% (inactive). Moreover, the max response was determined as 13.4% in assay [12] (setting [19]) and 12.9% in assay [12] (setting [20]). Moreover, in assay [14], the outcome was inactive.

On to `O=C(c1cccc(F)c1)N1CCC2(CC1)CN(c1ccncc1)C2`, for which the Potency in assay [1] was > 11.4 µM (inactive); in assay [6], > 46 µM (inactive); in assay [17] it was 5.01 µM (active); in [18] it was 3.16 µM (active). Moreover, the activity change, negative = inhibition in [2] is -2.31% (inactive); in assay [12] it was -4.55% (inactive). Further, the Potency result in assay [15] and in [8] was “inactive” each time. In addition, in assay [4], the activity, negative = inhibition is 1.58% (inactive). The max response was -24.1% in assay [12] (setting [19]) and -26.4% in assay [12] (setting [20]). For the same compound, the outcome in assay [14] was inactive.

As to `CC(C)CN1CCC2(CC1)CCN(C(=O)c1cccc(F)c1)CC2`, the Potency in assay [1] is > 11.4 µM (inactive); in [6] it was > 46 µM (inactive); in [16], 5.01 µM (active). Also, the activity change, negative = inhibition in assay [2] is -11.3% (inactive); in assay [12], 0.839% (inactive). In addition, the Potency entry in assay [15], in assay [7] and in [8] was “inactive” in each case. For the same compound, the activity, negative = inhibition in assay [4] was 0.382% (inactive). The max response came to 1.53% in assay [12] (setting [19]) and 2.51% in [12] (setting [20]). Besides, in assay [14], the outcome was inactive.

As for `COc1ccccc1CN1CC2(CCN(C(=O)c3ccncc3)CC2)C1`, the figures for the Potency in assay [1], in [6] and in assay [16] were > 11.4 µM (inactive), > 46 µM (inactive) and 0.794 µM (active), respectively. In addition, the activity change, negative = inhibition in assay [2] is -0.483% (inactive); in [12], -2.12% (inactive). In addition, the Potency entry in assay [15], in assay [7], in [8] and in assay [9] was “inactive” each time. Besides, the activity, negative = inhibition in [4] is -1.82% (inactive). For the same compound, the max response is -19.5% in assay [12] (setting [19]) and -17.3% in assay [12] (setting [20]). The result in assay [14] was inactive.

For the compound `O=C(c1cccc(F)c1)N1CCC2(CC1)CN(Cc1ccccc1)C2`, the Potency in [1] was > 11.4 µM (inactive); in [6], > 46 µM (inactive); in assay [16] it was 5.01 µM (active). The activity change, negative = inhibition in [2] is 0.919% (inactive); in [12], -1.4% (inactive). Besides, the Potency entry in assay [15], in assay [7] and in assay [8] was “inactive” each time. The activity, negative = inhibition in [4] is 0.079% (inactive). For the same compound, the values for the max response in [12] (setting [19]) and in assay [12] (setting [20]) were -5.75% and -4.23%, respectively. For the same compound, the outcome in [14] was inactive.

The values above are taken from PubChem BioAssay (NCATS).
